CDK5 p35 inh: CDK5/p35 (human) kinase inhibition; Recombinant CDK5/p35, ADP-Glo luminescence, 60 min; inhibition, % at 10 µM; Q00535+Q15078; actives 0.01% (n = 330,000);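 active = highest replicate inhibition of at least 50% and at least 75% of replicates reaching 50%; inconclusive = only one of the two criteria met; inactive = both criteria failed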;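 note: plate controls were DMSO neutral control for no effect and GW8510 at 10 µM for full effect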
dFosB activator: enhances mouse delta FosB homodimer DNA binding; purified delta FosB, TAMRA-CDK5 oligo fluorescence polarization; percent of positive-control signal above neutral wells; AID 493131; activation, % at 25 µM; P13346; actives 0.99% (n = 340,000);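 active = mean activation above about 17%, with every replicate also reaching it, limit read from the data, passing the limit was not always enough; inconclusive = only one of the two conditions met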
Target sequence (P13346 whole entry, looked up): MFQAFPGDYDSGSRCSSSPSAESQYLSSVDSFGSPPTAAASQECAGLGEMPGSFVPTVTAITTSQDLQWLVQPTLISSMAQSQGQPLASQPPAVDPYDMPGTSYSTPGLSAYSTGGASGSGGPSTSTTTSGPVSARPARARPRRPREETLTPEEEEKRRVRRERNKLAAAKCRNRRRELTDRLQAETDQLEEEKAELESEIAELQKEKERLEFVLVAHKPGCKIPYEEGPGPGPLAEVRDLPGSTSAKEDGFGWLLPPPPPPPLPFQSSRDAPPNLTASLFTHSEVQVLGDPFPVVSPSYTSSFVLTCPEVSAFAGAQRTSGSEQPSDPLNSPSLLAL
PglD DTNB: PglD (C. jejuni) enzyme inhibition; inhibition, % at 12.5 µM; AID 602405; purified PglD enzyme, DTNB colorimetric CoA detection; actives 0.098% (n = 360,000); in the data active = inhibition above about 16%, passing the limit was not always enough; inconclusive = no clear call, values can overlap the other calls
PvdQ acylase: blocks Pseudomonas aeruginosa PvdQ acylase activity; purified PvdQ acylase, fluorescence plate reader; inhibition, % at 10 µM; actives 0.063% (n = 340,000); in the data active = inhibition above about 30%, passing the limit was not always enough; inconclusive = no clear call, values can overlap the other calls;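 note: 0% = vehicle neutral wells and 100% = reference inhibitor wells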
SIRT5 inh: blocks human SIRT5 desuccinylation of peptide | inhibition, % at 15 µM | Purified SirT5, succinyl-peptide AMC, trypsin-coupled fluorescence | actives 1.1% (n = 330,000) | Q9NXA8; in the data active = inhibition above about 15%; inconclusive = no clear call, values can overlap the other calls
Target sequence (Q9NXA8 whole entry, looked up): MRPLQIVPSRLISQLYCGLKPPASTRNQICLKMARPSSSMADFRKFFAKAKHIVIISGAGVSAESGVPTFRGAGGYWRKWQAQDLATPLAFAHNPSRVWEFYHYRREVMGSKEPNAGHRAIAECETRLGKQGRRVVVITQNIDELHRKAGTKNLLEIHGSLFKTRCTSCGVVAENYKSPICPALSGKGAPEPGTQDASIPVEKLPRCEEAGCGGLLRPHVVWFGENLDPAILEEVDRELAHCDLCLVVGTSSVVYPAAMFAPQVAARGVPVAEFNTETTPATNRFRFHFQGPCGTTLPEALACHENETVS
FGF22 binding: binders of recombinant human FGF22 by thermal shift; Q9HCT0; SYPRO orange fluorescence; percent of sucrose octasulfate shift, DMSO zero; activity (Tm shift, normalised), % at 9.99 µM; actives 1.5% (n = 340,000); AID 651658;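 active = mean Tm shift, scaled 0 neutral to 100 positive control, at about 1.3% or above, every replicate too, limit read from the data; inconclusive = no clear call, values can overlap the other calls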
* marks the source's active call; other numbers are inactive results; ? = inconclusive; · = no result given. Rows were chosen to be rich in hits. Some 2.8% of all compounds tested hit in one or more screens of this group.

SMILES	CDK5 p35 inh	dFosB activator	PglD DTNB	PvdQ acylase	SIRT5 inh	FGF22 binding
N#CC1=C(N)Oc2c(c(=O)sc3ccccc23)C1c1ccncc1 (stereo not drawn)	1.2	-0.7	·	-21.3	15.8*	0.6
COC(=O)[C@H]1[C@H](CO)[C@H]2Cn3c(ccc(-c4ccc(F)cc4)c3=O)[C@@H]1N2C(C)=O	·	·	0.8	·	-14.3	0.0
O=C(O)[C@H]1[C@H](CO)[C@H]2Cn3c(ccc(-c4ccccc4)c3=O)[C@@H]1N2CC1CCCCC1	·	·	0.7	·	-2.7	0.0
Cc1cc(NC(=O)COC(=O)c2c(C)nn(Cc3ccccc3)c2C)no1	1.7	-1.5	-4.9	-2.3	·	·
CCCN1[C@@H]2Cn3c(ccc(-c4ccc(OC)cc4)c3=O)[C@H]1[C@@H](C(=O)OC)[C@@H]2CO	·	·	-3.3	·	-58.0	0.0
NS(=O)(=O)OC(CCc1ccccc1)C(Cl)(Cl)Cl (stereo not drawn)	0.3	-0.7	-3.7	-9.0	-0.6	44.5*
COC(=O)[C@@H]1[C@@H](CO)[C@@H]2Cn3c(ccc(-c4cccc(OC)c4)c3=O)[C@H]1N2C(=O)c1cnccn1	·	·	-1.8	·	3.2	-0.1
O=C(Cc1ccncc1)N1CCCCN2[C@H](C1)[C@H](c1ccc(C#CC3(O)CCCC3)cc1)[C@@H]2CO	·	·	2.8	·	2.0	0.0
O=C(Cc1ccccn1)N1CCCCN2[C@H](CO)[C@H](c3ccc(C#Cc4ccccc4)cc3)[C@H]2C1	·	·	-0.1	·	2.3	0.2
COc1ccc(-n2c(-c3ccccc3F)nc3ccccc3c2=O)cc1	·	·	-1.0	·	-1.4	0.3
O=C(COC(=O)c1cccc(O)c1)Nc1ccc(Cl)cc1C(=O)c1ccccc1	-0.4	-4.2	·	-14.5	1.0	52.5*
Cc1ccccc1N1C(=O)NC(=O)/C(=C\c2cnn(-c3ccccc3)c2)C1=O	-1.0	-1.4	·	-12.7	19.7*	0.1
CCOc1cc2c(cc1OCC)-n1cccc1C(c1ccc(F)cc1)NC2 (stereo not drawn)	-0.7	-2.5	2.6	-14.8	-1.0	-0.2
COc1cc(/C=C2\C(=O)NC(=O)N(c3ccccc3)C2=O)cc(OC)c1O	-3.3	-3.6	1.8	-2.2	·	·
CN(C)c1cccc(CN2CCN(c3ccccc3)CC2)c1	·	·	3.5	·	15.4*	0.2
O=C1NC(=O)C(=Cc2ccco2)C(=O)N1	1.8	-11.3	-2.6	-15.6	·	43.7*
c1ccc(CN2CCN(Cc3ccc4ccccc4c3)CC2)cc1	-4.3	-9.4	-1.4	-8.5	5.0	0.0
C[C@H](CO)N1C[C@H](C)[C@H](CN(C)C(=O)Oc2ccccc2)OCc2ccccc2-c2c(n(C)c3ccccc23)C1=O	·	·	·	·	6.2	-0.2
O=C(Cc1ccccc1)NC(Oc1ccccc1Cl)C(Cl)(Cl)Cl (stereo not drawn)	·	-10.6	-3.1	-7.7	·	·
CCCC(C)C1(CC)C(=O)NC(=O)N=C1N (stereo not drawn)	0.1	1.4	·	-13.4	1.5	44.2*
CN(C)C1C(=O)C(C(N)=O)=C(O)C2(O)C(=O)C3=C(O)c4c(O)cccc4C(C)(O)C3C(O)C12 (stereo not drawn)	1.3	0.4	-4.0	4.1	40.4*	-0.3
N#Cc1cccc(-c2ccc([C@H]3[C@H]4CN(C(=O)Cc5ccccc5)CCCCN4[C@H]3CO)cc2)c1	·	·	-1.0	·	-2.0	-0.6
COc1ccccc1N1C(=O)NC(=O)/C(=C/c2ccc3c(c2)Cc2ccccc2-3)C1=O	-1.9	-8.5	·	8.9	0.4	43.5*
N=Cc1c(O)n(-c2ccc(C34CC5CC(CC(C5)C3)C4)cc2)c(=O)[nH]c1=O	-0.1	45.9*	·	13.7	·	·
O=C(CN1CCCC1)Nc1ccc(Cl)cc1C(=O)c1ccccc1	-0.7	-7.0	·	-5.9	15.1*	0.3
SMILES	CDK5 p35 inh	dFosB activator	PglD DTNB	PvdQ acylase	SIRT5 inh	FGF22 binding
Cc1ccc2c(c1)C1CN(C)CCC1N2C(=O)c1cn(-c2ccccc2)nc1-c1ccccc1 (stereo not drawn)	0.1	?	·	0.3	2.0	1.6*
C/C(=N\N1CCCCCC1)c1c(O)n(-c2ccc(C)cc2)c(=O)[nH]c1=O	-0.1	-3.0	·	6.7	-1.1	43.6*
CCOC(=O)[C@]12Cc3c(cc(OC)c(OC)c3OC)[C@H]1N(C1CCCCC1)C(=O)c1ccccc12	·	·	·	·	20.3*	-0.2
CCOc1cc2c(cc1OCC)-n1cccc1C(c1ccc(C(C)C)cc1)NC2 (stereo not drawn)	-5.8	23.9*	-1.0	-3.1	0.0	-0.2
O=C(c1cccnc1)N1Cc2ccccc2-n2nncc2C1	·	·	·	·	·	43.6*
COc1ccc(NP(=O)(Oc2cccc(C)c2)Oc2cccc(C)c2)cc1OC	-1.7	-5.6	·	-13.3	0.8	0.1
CC(C)N1CCN(Cc2cc3c(cc2Cl)OCO3)CC1CCO (stereo not drawn)	0.0	-1.5	-3.1	-5.2	2.5	0.4
Cc1cccc(OP(=O)(Nc2ccc(F)cc2)Oc2cccc(C)c2)c1	-1.1	-4.3	·	-13.3	0.3	43.0*
CC=Cc1ccc2n(c1=O)C[C@@H]1[C@@H](CO)[C@H](C(=O)O)[C@H]2N1S(=O)(=O)c1ccccc1C (mixture of isomers)	·	·	-1.1	·	-8.3	0.0
O=C(COC(=O)c1cc(Br)cc(Br)c1O)NC12CC3CC(CC(C3)C1)C2	·	·	2.0	·	·	1.7*
COc1cccc(-c2ccc([C@H]3[C@@H](CO)N4CCCCN(C(=O)Cc5ccncc5)C[C@@H]34)cc2)c1	·	·	2.3	·	2.8	0.4
O=C(NCCO)c1nsnc1NCCCl	1.7	-5.7	·	3.6	2.8	43.3*
CCC(=NCc1cccnc1)c1c(O)n(-c2ccccc2C)c(=O)[nH]c1=O	-0.1	5.9	-4.1	-16.2	0.6	-0.2
CN(C)Cc1c[nH]c2cc([N+](=O)[O-])ccc12	1.3	2.0	-2.0	-16.8	16.5*	0.3
COC(=O)[C@@H]1[C@@H](CO)[C@@H]2Cn3c(ccc(-c4cccc(OC)c4)c3=O)[C@H]1N2CC1CC1	·	·	0.5	·	-4.4	0.2
O=C1NC(=O)N(Cc2ccco2)C(=O)/C1=C/C=C/c1ccco1	-4.3	-14.3	·	5.0	15.3*	-0.1
CN1CCN(c2ccc(S(C)(=O)=O)cc2[N+](=O)[O-])CC1	2.0	-3.2	3.6	-6.6	0.3	0.0
O=C(O)c1ccc(Cl)nc1	-0.1	-2.5	·	-2.5	-0.2	43.5*
O=C(O)[C@H]1[C@H](CO)[C@H]2Cn3c(ccc(-c4ccncc4)c3=O)[C@@H]1N2C(=O)C1CCC1	·	·	-3.4	·	-53.0	0.3
O=c1[nH]c2ccccc2n1C1CCN(CCCC(c2ccc(F)cc2)c2ccc(F)cc2)CC1	-0.1	27.7*	1.2	-6.6	0.5	-0.4
COc1ccc(NC(c2ccccc2F)P(=O)(Oc2ccccc2)Oc2ccccc2)cc1 (stereo not drawn)	-0.8	-21.2	·	-14.4	3.8	44.3*

Assay outcomes: PubChem BioAssay, Broad Institute
